The record followed here is article PMC4336329 (PLoS ONE, 2015).

Among all 310,000 compounds or so, about 14,000 (4.5%) showed an effect of 50% or more. Effects have a minus sign here. The sample as a whole holds a higher share of strong results than the screen did.
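Also: peak tail current of the secondary pulse compared with the same well before compound.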

Sequence of human ether-à-go-go-related gene (hERG) potassium channel (Q12809 whole entry, looked up): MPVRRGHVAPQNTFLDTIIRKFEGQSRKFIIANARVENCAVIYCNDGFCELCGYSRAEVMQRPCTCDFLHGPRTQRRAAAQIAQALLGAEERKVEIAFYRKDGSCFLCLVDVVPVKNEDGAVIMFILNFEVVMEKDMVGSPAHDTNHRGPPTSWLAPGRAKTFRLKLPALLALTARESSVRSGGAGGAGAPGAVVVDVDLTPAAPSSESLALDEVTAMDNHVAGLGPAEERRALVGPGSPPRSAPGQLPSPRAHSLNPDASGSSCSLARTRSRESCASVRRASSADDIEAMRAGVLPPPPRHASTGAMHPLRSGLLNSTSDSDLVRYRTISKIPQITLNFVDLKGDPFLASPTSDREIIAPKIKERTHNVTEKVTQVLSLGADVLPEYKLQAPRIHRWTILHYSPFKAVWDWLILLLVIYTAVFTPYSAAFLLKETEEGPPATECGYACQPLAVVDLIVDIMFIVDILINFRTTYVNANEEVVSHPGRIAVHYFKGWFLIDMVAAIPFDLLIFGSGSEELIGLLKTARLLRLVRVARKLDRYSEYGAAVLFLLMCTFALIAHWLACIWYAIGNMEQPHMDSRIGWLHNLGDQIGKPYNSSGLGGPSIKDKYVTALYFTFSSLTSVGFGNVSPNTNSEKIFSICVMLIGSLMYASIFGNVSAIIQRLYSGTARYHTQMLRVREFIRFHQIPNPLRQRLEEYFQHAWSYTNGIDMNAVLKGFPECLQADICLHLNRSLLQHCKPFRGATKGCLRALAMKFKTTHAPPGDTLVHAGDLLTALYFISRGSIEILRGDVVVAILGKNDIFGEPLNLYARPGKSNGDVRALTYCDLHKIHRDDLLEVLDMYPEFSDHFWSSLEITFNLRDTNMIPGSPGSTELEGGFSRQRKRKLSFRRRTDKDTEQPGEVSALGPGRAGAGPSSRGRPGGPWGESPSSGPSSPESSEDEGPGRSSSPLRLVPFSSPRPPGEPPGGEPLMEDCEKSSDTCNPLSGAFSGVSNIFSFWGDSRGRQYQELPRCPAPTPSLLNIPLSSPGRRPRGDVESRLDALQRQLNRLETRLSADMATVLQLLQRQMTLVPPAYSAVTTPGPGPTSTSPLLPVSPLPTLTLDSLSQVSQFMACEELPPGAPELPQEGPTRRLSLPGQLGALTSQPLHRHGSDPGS

The assay concerns the target human ether-à-go-go-related gene (hERG) potassium channel (human, UniProt Q12809). Briefly: primary screen, population patch clamp on CHO cells stably expressing hERG; higher = less effect of the substance.
Turning to `O=C(NC1CC1)C1CCN(S(=O)(=O)c2cc([N+](=O)[O-])ccc2Cl)CC1`, the “hERG current change (%, negative = inhibition) at 10uM” value is recorded as -28%. The figure for `CSCC[C@H](NC(=O)N1CCn2c1nc1ccccc12)C(=O)NCc1ccc(C)cc1` is -13.3%. The figure for `CCCc1nc(N)c(C#N)c(-c2ccco2)c1CC` is 14.3%. The figure for `COCCCNc1oc(-c2cccs2)nc1S(=O)(=O)c1ccc(C)cc1` is -15.2%. On to `Cc1cccc(N(CC(=O)N/N=C/c2ccccc2C(=O)O)S(C)(=O)=O)c1C`, for which the “hERG current change (%, negative = inhibition) at 10uM” value was -28.9%.

On to `CCCCN(C)C(=S)Nc1ccc2nc3n(c(=O)c2c1)CCCCC3`, for which the “hERG current change (%, negative = inhibition) at 10uM” value is recorded as -81.2%.

For the molecule `CCN(CC(=O)Nc1c(F)cccc1F)C(=O)C1CCC1`, the “hERG current change (%, negative = inhibition) at 10uM” value is listed as -13.8%.

Take `COc1cccc(CN(CC(=O)NCC2CCCO2)C(=O)CCC(=O)Nc2cc(C)on2)c1` (stereo not drawn): the “hERG current change (%, negative = inhibition) at 10uM” value is listed as -0.822%.

Turning to `CCN(C(=O)Cn1c(=O)oc2ccccc21)c1cccc(C)c1`, the “hERG current change (%, negative = inhibition) at 10uM” value is 6.38%. As to `CC(C)CCNC(=O)c1ccc2c(c1)ncn2C1CCCCC1`, the “hERG current change (%, negative = inhibition) at 10uM” value is -42.8%. The figure for `CSCCC(NC(=O)COc1ccccc1)C(=O)N(C)Cc1cccc(F)c1` (stereo not drawn) is -37.9%. The value for `CCOc1ccc(Nc2nc(NCC3CCCO3)c3ccccc3n2)cc1.Cl` (stereo not drawn) was -72.3%; that for `O=C1C=C(c2ccc3ncccc3c2)C[C@@H](c2ccc(F)cc2)C1` was -62.5%. The value for `CCN(CC)CCCNC(=O)Cn1nc(-c2ccccc2)ccc1=O` was -24.4%; that for `CCOC(=O)N1CCN(C(=O)C2CCN(C(=O)c3ccc(C(C)(C)C)cc3)CC2)CC1` was -31%; that for `O=C(Nc1c(C(=O)N2CCN(c3ccccn3)CC2)oc2ccccc12)c1cccc([N+](=O)[O-])c1` was -48.8%. As for `C=CCn1c(SCC2CCCCO2)nc2sc(CC)cc2c1=O` (stereo not drawn), the “hERG current change (%, negative = inhibition) at 10uM” value is recorded as -2.19%. The figure for `CC(=O)c1cc(CN2C(=O)CCC2=O)cs1` is 5.27%; for `CCOC(=O)C(O)(c1ccc(NC(=S)NC(=O)c2ccc(Cl)cc2Cl)c(C)c1)C(F)(F)F` (stereo not drawn) it is 27.4%; for `Cc1c(NC(=O)C(C)OC(=O)c2cc3c4ccccc4n(C)c3s2)c(=O)n(-c2ccccc2)n1C` (stereo not drawn) it is -68.5%.

For the molecule `O=C(CC1(O)C(=O)Nc2ccccc21)c1ccc2c(c1)OCO2` (stereo not drawn), the “hERG current change (%, negative = inhibition) at 10uM” value is on record as -3.95%. The figure for `CCOc1ccc2c(c1)N(C(=O)CN1C(=O)CCC1=O)C(C)(C)C=C2C` is -22.8%; for `CCn1cc(C(=O)NCC2CCCO2)c(=O)c2cc(S(=O)(=O)N3CCCCC3)ccc21` (stereo not drawn) it is -34%.

For the molecule `CCCCP(=O)(CCCC)Cc1ccccc1`, the “hERG current change (%, negative = inhibition) at 10uM” value is 15.3%. On to `CCOC(=O)C1CCCN(C(=O)c2cc3ccc(OC)cc3[nH]2)C1` (stereo not drawn), for which the “hERG current change (%, negative = inhibition) at 10uM” value is on record as 6.4%. The figure for `Cc1ccccc1OCC(O)Cn1c(NCc2ccco2)nc2c1c(=O)[nH]c(=O)n2C` (stereo not drawn) is 4.8%; for `O=S(=O)(c1ccc(Cl)cc1)c1nc(-c2ccco2)oc1N1CCCCC1` it is -7.91%; for `Cc1ccc(CSCC(=O)NCCCN2CCOCC2)cc1` it is 11.4%. Turning to `COc1ccc(-c2nc3n(n2)C(c2cccnc2)C(C(N)=O)=C(C)N3)cc1` (stereo not drawn), the “hERG current change (%, negative = inhibition) at 10uM” value is recorded as -17.3%. The value for `CN(C)S(=O)(=O)N1CCN(c2ccnc3cc(Cl)ccc23)CC1` was -76.2%. The value for `Cc1ccc(S(=O)(=O)N2C(=O)CCC2C(=O)Nn2cnnc2)cc1` (stereo not drawn) was 5.62%; that for `CCOc1ccccc1NC(=S)N1CCC(NC(=O)NC23CC4CC(CC(C4)C2)C3)CC1` was -13.7%; that for `CN(C)CCCN(C(=O)c1ccc(S(=O)(=O)N(C)Cc2ccccc2)cc1)c1nc2cc3c(cc2s1)OCO3.Cl` was -51.7%. The figure for `CN1CCN(CCc2nc3cc(NC(=O)c4ccco4)ccc3n2C)CC1` is 4.18%.

In the case of `Cn1nc(-c2ccc(C(=O)NC3CCCCC3)cc2)c2ccccc2c1=O`, the “hERG current change (%, negative = inhibition) at 10uM” value is -52.4%. Take `Brc1cccc(CNCC2CCCO2)c1` (stereo not drawn): the “hERG current change (%, negative = inhibition) at 10uM” value stood at 4.72%. As for `O=C(NC(=O)c1ccccc1F)Nc1nc(-c2cccs2)cc(C(F)(F)F)n1`, the “hERG current change (%, negative = inhibition) at 10uM” value is recorded as 4.49%. The figure for `O=C(CC(c1ccccc1)c1cc(Br)ccc1O)NCCCN1CCOCC1` (stereo not drawn) is -31.3%.

As for `O=C1CCCc2c1cc(C(=O)Nc1ccc(Cl)cn1)c(=O)n2-c1ccccc1`, the “hERG current change (%, negative = inhibition) at 10uM” value is reported as -60.1%. On to `Cc1ccc(NC(=O)COC(=O)COc2cccc3c2OC(C)(C)C3)c(C)c1`, for which the “hERG current change (%, negative = inhibition) at 10uM” value came to 19.8%.

As for `O=C1C=C(c2ccc(-c3ccccc3)cc2)C[C@@H](c2ccc(Cl)cc2)C1`, the “hERG current change (%, negative = inhibition) at 10uM” value amounted to 21.8%. As for `C/C(=N\Nc1ccc(Cl)c(C(=O)O)c1)c1ccccn1`, the “hERG current change (%, negative = inhibition) at 10uM” value is recorded as 5.73%. `O=C(Cn1nc(-c2ccccc2)ccc1=O)NCCN1CCN(Cc2ccccc2)CC1`: the “hERG current change (%, negative = inhibition) at 10uM” value is on record as -19.1%.

As to `CCCn1c(=O)n(C)c(=O)c2c(SCC(=O)NCC(c3ccccc3)N(C)C)nc(CC(C)C)nc21` (stereo not drawn), the “hERG current change (%, negative = inhibition) at 10uM” value is reported as -66.1%. Regarding `CCCCC(c1nnnn1C(C)C)N1CCN(C(=O)c2ccco2)CC1.Cl` (stereo not drawn), the “hERG current change (%, negative = inhibition) at 10uM” value was -18.9%. The figure for `Cc1cccc(NC(=O)CN2CCN(C(=O)CNC(=O)Cc3cccc4ccccc34)CC2)c1C` is -57.4%; for `CC(C)(C)N(Cc1cc2ccccc2[nH]c1=O)C(=O)c1ccco1` it is 8.21%; for `Cc1cccc(C)c1NC(=O)CCS(=O)(=O)c1cccc2nsnc12` it is -4.59%. For the molecule `CN=c1scc(-c2ccccc2F)n1/N=C(\C)c1cccnc1`, the “hERG current change (%, negative = inhibition) at 10uM” value is recorded as -28.9%. The figure for `O=C(COc1ccc(Br)cc1CO)Nc1ccc(F)cc1` is -32.8%; for `Cc1cccn2c(=O)c3cc(C(=O)NC4CCCC4)c(=N)n(C4CCCCC4)c3nc12` it is -80.7%; for `CCOc1ccc(C(C(=O)NC2CCCCC2)N(C(=O)Cc2cccs2)c2ccc(-n3cnnn3)c(OC)c2)cc1` (stereo not drawn) it is -15.7%. The value for `O=C(/C=C/c1ccccc1Cl)N(Cc1cccs1)C1CCS(=O)(=O)C1` (stereo not drawn) was -31.5%. The value for `N=c1ccccn1CC(O)COc1ccccc1` (stereo not drawn) was -3.09%; that for `Cn1c(C(=O)NCCCN2CCN(c3ccccc3F)CC2)cc2c(=O)n(C)c3ccccc3c21` was -11.7%; that for `CC(C)Cn1c(/C=C/c2ccccc2)nc2ccccc21` was -42.2%. Consider `O=P(O)(CCc1ccccn1)CN1CCOCC1`, for which the “hERG current change (%, negative = inhibition) at 10uM” value worked out at 6.28%. Turning to `COc1ccc(S(=O)(=O)N2CCN(CC(=O)Nc3cccc(OC)c3)CC2)cc1`, the “hERG current change (%, negative = inhibition) at 10uM” value was -31.4%.

`C=CCNC(=O)NC(=S)c1ccccc1`: the “hERG current change (%, negative = inhibition) at 10uM” value is on record as -4.57%. On to `Nc1nnc(SCc2nnc(-c3ccccc3)o2)s1`, for which the “hERG current change (%, negative = inhibition) at 10uM” value was -1.84%. Regarding `CCc1ccc(NC(=O)[C@H](NC(=O)[C@@H]2Cc3ccccc3CN2)c2ccccc2)cc1`, the “hERG current change (%, negative = inhibition) at 10uM” value is listed as -55%.

`Cc1cc(=O)n2nc(N3CCCC(C(=O)N4CCN(C)CC4)C3)sc2n1` (stereo not drawn): the “hERG current change (%, negative = inhibition) at 10uM” value is -7.39%. Turning to `c1ccc(-c2ccc(SCc3cccnc3)nn2)nc1`, the “hERG current change (%, negative = inhibition) at 10uM” value stood at 8.9%. For the molecule `Cc1ccc(OC(=O)CCC(=O)Nc2ccc(C(N)=O)cc2)cc1`, the “hERG current change (%, negative = inhibition) at 10uM” value was 18.2%.

On to `COC(=O)CCn1nnc(-c2ccc(C)cc2)n1`, for which the “hERG current change (%, negative = inhibition) at 10uM” value came to 12.3%. The figure for `Cc1ccc(-c2cc(C(=O)N3CCN(c4ccc(F)cc4)CC3)c3ccccc3n2)o1` is -35.7%. Take `Cc1ccccc1CN1C(=O)c2ccccc2Sc2ccc(C(=O)NCCN3CCOCC3)cc21`: the “hERG current change (%, negative = inhibition) at 10uM” value is -69.6%. Consider `CCOC(=O)CNC(=S)N(Cc1cccs1)C1CCCC1`, for which the “hERG current change (%, negative = inhibition) at 10uM” value was -5.82%. Take `COc1cc(C(=O)OC(C)C(=O)NC(=O)NC2CCCCC2)ccc1OC(F)F` (stereo not drawn): the “hERG current change (%, negative = inhibition) at 10uM” value was -51.2%. `COc1ccc(N2CCN(C(=O)COC(=O)Cc3c(F)cccc3Cl)CC2)cc1`: the “hERG current change (%, negative = inhibition) at 10uM” value is recorded as -79%. Regarding `O=C(CSc1ccccc1)N1CCN(c2ccccn2)CC1`, the “hERG current change (%, negative = inhibition) at 10uM” value is -24.6%. For `COc1cccc2sc(=NC(=O)CCS(=O)(=O)c3ccc(C)cc3)n(C)c12`, the “hERG current change (%, negative = inhibition) at 10uM” value is recorded as 8.32%. The value for `O=C(/C=C/c1ccccc1)N(Cc1ccc(Cl)cc1)C1CCS(=O)(=O)C1` (stereo not drawn) was -30.6%; that for `c1ccc(CSCc2cn3ccsc3n2)cc1` was -4.45%; that for `O=C(Cc1ccc(F)cc1)N1CCC(CC2CC(c3ccc(Cl)cc3)=NO2)(C(=O)NCC2CCCCC2)CC1` (stereo not drawn) was -72.3%.

For `O=C(c1cc(-c2ccc(Cl)cc2)n(-c2ccc(Cl)c(Cl)c2)n1)N1CCOCC1`, the “hERG current change (%, negative = inhibition) at 10uM” value was -57%. The figure for `Fc1ccc(-c2nc3ccccn3c2NCc2ccc3c(c2)OCO3)cc1` is -24.3%; for `O=C(NC1CCCCC1)C(c1cccs1)N(C(=O)Cc1c[nH]c2ccccc12)c1ccc(F)cc1` (stereo not drawn) it is 14.7%; for `CC(C)Cn1c(CN2C(=O)c3ccccc3C2=O)nc2ccccc2c1=O` it is 16.7%. Regarding `COc1ccccc1CNC(=O)C1CC2Cn3c(nc4ccccc43)C2N1C` (stereo not drawn), the “hERG current change (%, negative = inhibition) at 10uM” value is -9.34%. For `CCOc1ccc(CN(C)C(=O)CCl)cc1`, the “hERG current change (%, negative = inhibition) at 10uM” value is given as -1.2%. The value for `CN1CCCN(C(=O)c2cc(-c3cccc4ccccc34)nc3ccccc23)CC1.Cl` was -59.4%; that for `COc1ccccc1NC(=O)c1ccc(-n2ccnc2)c([N+](=O)[O-])c1` was 15.1%; that for `COC(=O)C1=C(Nc2ccc(OC)cc2)C=C(C)C(C(=O)OC)C1c1ccc(C)cc1` (stereo not drawn) was 18.9%.
